According to PubChem BioAssay AID1053118 (Broad Institute, 2014):
Potency and affinity values are given separately. Values without a mark were called inactive.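 Rule for the calls: active = fitted half-maximal concentration for ATP signal loss at most twice the top valid dose; inconclusive = flat curve between -70 and -30%, or an invalid fit; inactive = flat within ±30%, wrong direction, or potency past limit.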

Assay: HepG2 cell cytotoxicity, dose response, cytotoxicity control, cherry-picks, set 5 (AID 1053118);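 note: 0% = neutral control wells and -100% = mitoxantrone positive control wells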
Details: HepG2 viability, ATP luminescence, 72 h; series mostly up to 26 µM; activity change, negative = cytotoxicity: at the top concentration

| SMILES | activity change, negative = cytotoxicity |
| --- | --- |
| Cc1ccc([N+](=O)[O-])cc1NC(=O)CN(C(=O)c1ccccc1Cl)C1CCCCC1 | -5.3% |
| CC1CN(C(=O)c2cc3c(=O)n4ccccc4nc3n2C)CC(C)O1 (stereo not given) | -14.4% |
| C[C@H]1CN([C@@H](C)CO)C(=O)c2cc(NC(=O)C3CCCCC3)ccc2O[C@H]1CN(C)Cc1ccc(-c2ccccc2)cc1 | -19.6% |
| CN(C)c1ccc(-c2ccnc3c2CC(C)(C(=O)NCC2CC2)O3)cc1 (stereo not given) | -10.6% |
| O=C(NCc1ccccc1)c1ccc(-c2cn[nH]c2)c2ccoc12 | 42.2% |
| C[C@H](CO)N1C[C@H](C)[C@@H](CN(C)C(=O)c2cccc(F)c2)Oc2ncc(-c3ccccc3)cc2C1=O | -14.7% |
| Cc1ccc(S(=O)(=O)N2CC[C@@H]3[C@@H](CO)Nc4ccc(-c5cccc(C(=O)N(C)C)c5)cc4[C@@H]32)cc1 | 54.7% |
| O=C(c1cccnc1)N1C[C@H]2[C@@H](c3ccccc31)[C@@H](CO)N2CC1CCCC1 | -16.1% |
| CC(C)C(=O)Nc1ccc2c(c1)C(=O)N(C)[C@@H]1CC[C@H](CC(=O)O)O[C@@H]1CO2 | 0.011% [at 23.5 µM] |
| CCOC(=O)C1=C(C)Nc2nc3ccccc3n2C1c1ccncc1 (stereo not given) | -13% |
| CSc1ccccc1C(=O)C1CCCN(C(=O)CCc2cccnc2)C1 (stereo not given) | -8.03% |
| CN1c2ccc(-c3ccccc3)cc2[C@H]2[C@H](CCN2C(=O)CN2CCOCC2)[C@H]1CO | 16.2% [at 23.5 µM] |
| C[C@H](CO)N1C[C@H](C)[C@H](CN(C)Cc2ccccc2)Oc2ncc(-c3ccccc3)cc2C1=O | -12.3% |
| Cc1ccc(C(O)c2ncc(-c3cccc4ccccc34)[nH]2)cc1F (stereo not given) | -16% |
| O=C(Nc1ccccc1F)N1C[C@@H]2[C@H](c3ccccc31)[C@@H](CO)N2C(=O)C1CC1 | -14.9% |
| COc1cccc(CN2CCN(C(=O)c3ccc(-c4ccccc4)cc3)CC2)c1OC | 1.6% |
| C[C@H](CO)N1C[C@H](C)[C@H](CN(C)C)Oc2cc(C#C[C@@H](C)O)ccc2S1(=O)=O | -0.041% |
| O=C(CSc1nc2ncc(Cl)cc2[nH]1)c1c[nH]c2ccccc12 | 19.1% |

| SMILES | activity change, negative = cytotoxicity |
| --- | --- |
| CN(C)C(=O)c1ccc(-c2ccc3c(c2)[C@H]2[C@H](CCN2C(=O)c2ccc(F)cc2)[C@H](CO)N3C)cc1 | -4.89% |
| C[C@@H]1CN([C@@H](C)CO)C(=O)c2cc(-c3ccccc3)cnc2O[C@@H]1CN(C)C(=O)c1cccc(F)c1 | -14.6% |
| C[C@H]1CN([C@@H](C)CO)C(=O)c2cc(NC(=O)C3CCCCC3)ccc2O[C@@H]1CN(C)Cc1ccc(-c2ccccc2)cc1 | -9.22% |
| CO[C@H]1CN(C)C(=O)c2cc(NC(=O)Nc3ccc(Cl)c(Cl)c3)ccc2OC[C@@H](C)NC[C@@H]1C | -26.6% |
| O=C(Nc1ccccc1F)N1C[C@@H]2[C@H](c3ccccc31)[C@H](CO)N2C(=O)C1CC1 | -13.3% [at 23.5 µM] |
| COC(=O)C[C@@H]1CC[C@H]2[C@@H](COc3ccc(NC(=O)Cc4cccs4)cc3C(=O)N2C)O1 | -10.2% [at 23.5 µM] |
| C[C@H](O)C#Cc1ccc2c(c1)O[C@H](CN(C)C)[C@H](C)CN([C@@H](C)CO)S2(=O)=O | -0.213% |
| N#C[C@@H]1[C@@H](c2ccccc2C2=CCCCC2)[C@H](CO)N1S(=O)(=O)c1ccccc1 | -11.6% |
| CC(C)NC(=O)N(C)C[C@H]1Oc2ccc(NC(=O)CCN3CCOCC3)cc2C(=O)N([C@H](C)CO)C[C@@H]1C | -12.2% |
| COc1ccc(-c2csc(CCn3nc(C)cc3C)n2)cc1OC | -11.4% |
| COc1ccc(CN(C2CCCC2)S(=O)(=O)c2ccc(-n3cnnn3)cc2)cc1OC | 0.181% |
| C[C@@H]1CN([C@@H](C)CO)C(=O)c2cc(NC(=O)C3CCCCC3)ccc2O[C@@H]1CN(C)Cc1ccc(-c2ccccc2)cc1 | -15.3% |
| C[C@@H]1CN([C@H](C)CO)C(=O)c2cc(-c3ccccc3)cnc2O[C@@H]1CN(C)Cc1ccccc1 | -13% |
| Cc1cccc(N2CCN(S(=O)(=O)c3cn(C)cn3)CC2)c1C | 27.8% |
| Cc1cc(C)c(S(=O)(=O)Nn2cnnc2)c(C)c1 | -9.49% |
| Nc1c(C(=O)NCc2ccco2)nnn1Cc1ccccc1 | -25.9% |
| C[C@@H]1CN([C@@H](C)CO)C(=O)c2cc(-c3ccccc3)cnc2O[C@H]1CN(C)C(=O)c1cccc(F)c1 | -6.33% |
